# PubChem BioAssay (Tox21)
# Where “and” joins values, the source holds several entries; their conditions need not be identical. Equal values may be shown once. Values without a mark were called inactive. Inconclusive results are not listed. Where a call stands in place of a potency, no number is given. Calls of active or inactive are those of the source. Unless noted, calls come from the whole dose curve; as a rule, active = well fitted curve in the direction sought with a large enough effect in the repeat runs; inconclusive = weak or mixed curves; inactive = no such curve, though single readings can be large; an effect the other way counts as inactive or inconclusive.
# Experiments:
# [1] = qHTS assay for identifying genotoxic compounds that show differential cytotoxicity against isogenic chicken DT40 cell lines with known DNA damage response pathways - wild type cell line (AID 743012); note: nearly all actives have a fitted effect of over 60% in size; note: potency is the fitted concentration of half-maximal effect
# In short: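 300 wt DT40 cells/well; cpd (DMSO) pintool-transferred after ~0.5 h at 37 C/5% CO2; 40 h incubation; CellTiter-Glo added, 30 min RT; luminescence read.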
# [2] = qHTS assay for identifying genotoxic compounds that show differential cytotoxicity against isogenic chicken DT40 cell lines with known DNA damage response pathways - Rev3 mutant cell line (AID 743014); note: nearly all actives have a fitted effect of over 55% in size; note: potency is the fitted concentration of half-maximal effect
# [3] = qHTS assay for identifying genotoxic compounds that show differential cytotoxicity against isogenic chicken DT40 cell lines with known DNA damage response pathways - Rad54/Ku70 mutant cell line (AID 743015); note: nearly all actives have a fitted effect of over 60% in size; note: potency is the fitted concentration of half-maximal effect
# [4] = qHTS assay to identify small molecule antagonists of the androgen receptor (AR) signaling pathway - cell viability counter screen (AID 743033; note: nearly all actives have a fitted effect of over 45% in size)
# [5] = qHTS assay to identify small molecule antagonists of the androgen receptor (AR) signaling pathway using the MDA cell line - cell viability counter screen (AID 743041; note: nearly all actives have a fitted effect of over 45% in size)
# In short: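 Using the breast carcinoma line MDA-kb2 AR-luc, test chemicals were co-incubated with R1881 for 16 h; CellTiter-Fluor reagent, added at 15.5 h, provided a fluorescence measure of live cells.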
# [6] = qHTS assay to identify small molecule antagonists of the thyroid receptor (TR) signaling pathway - cell viability counter screen (AID 743064); note: nearly all actives have a fitted effect of over 50% in size
# In short: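 In rat pituitary GH3.TRE-Luc reporter cells co-exposed to compound and 1 nM T3 for 23.5 h, cytotoxicity was assessed with CellTiter-Fluor in the same wells, read by fluorescence.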
# [7] = qHTS assay to identify small molecule antagonists of the thyroid receptor (TR) signaling pathway (AID 743065); note: series mostly up to about 70 µM; nearly all actives have a fitted effect of over 55% in size
# In short: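 Antagonism measured as loss of luciferase signal in GH3 cells stably carrying a TRE-luciferase reporter, co-treated with compound and T3 (1 nM final) for 23.5 h at 37 C. Viability was read in the same well by CellTiter-Fluor.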
# [8] = test system: thyroid hormone receptor (rat, GH3 cells); experiment: qHTS assay to identify small molecule agonists of the thyroid receptor (TR) signaling pathway (AID 743066; calls by dose curve)
# [9] = target: Estrogen receptor (Homo sapiens) (UniProt P03372); experiment: qHTS assay to identify small molecule antagonists of the estrogen receptor alpha (ER-alpha) signaling pathway (AID 743069; active = well fitted curve in the direction sought with a large enough effect in the signal ratio in the repeat runs, not every such curve was filed as active; the % refers to the signal ratio)
# Estrogen receptor (Homo sapiens), sequence (P03372 whole entry, looked up): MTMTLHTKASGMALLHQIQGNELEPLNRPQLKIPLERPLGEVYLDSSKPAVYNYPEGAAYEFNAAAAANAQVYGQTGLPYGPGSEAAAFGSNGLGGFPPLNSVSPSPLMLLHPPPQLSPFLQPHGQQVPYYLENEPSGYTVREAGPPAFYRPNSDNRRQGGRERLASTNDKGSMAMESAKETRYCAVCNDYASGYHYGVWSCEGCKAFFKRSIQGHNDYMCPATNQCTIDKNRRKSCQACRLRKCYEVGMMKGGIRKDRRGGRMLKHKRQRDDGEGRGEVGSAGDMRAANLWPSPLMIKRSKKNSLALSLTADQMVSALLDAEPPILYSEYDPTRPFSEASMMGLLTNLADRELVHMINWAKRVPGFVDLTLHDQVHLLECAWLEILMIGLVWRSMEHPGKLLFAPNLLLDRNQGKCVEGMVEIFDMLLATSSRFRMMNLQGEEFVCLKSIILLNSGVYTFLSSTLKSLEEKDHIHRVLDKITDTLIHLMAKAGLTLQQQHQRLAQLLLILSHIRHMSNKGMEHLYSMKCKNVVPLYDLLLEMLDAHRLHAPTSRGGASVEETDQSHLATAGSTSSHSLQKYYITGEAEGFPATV
# In short: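 Fluorescence intensity from a beta-lactamase FRET substrate served as the read-out. Cells: HEK293 with stably integrated ER-alpha-UAS-bla reporter. Agonist 17beta-estradiol was co-added with compounds; incubation 18 hr at 37C, substrate 2 hr at room temperature.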
# [10] = qHTS assay to identify small molecule antagonists of the estrogen receptor alpha (ER-alpha) signaling pathway - cell viability counter screen (AID 743074; calls by dose curve; note: nearly all actives have a fitted effect of over 45% in size; note: potency is the fitted concentration of half-maximal effect)
# [11] = target: Estrogen receptor (Homo sapiens) (UniProt P03372); experiment: qHTS assay to identify small molecule agonists of the estrogen receptor alpha (ER-alpha) signaling pathway (AID 743075; calls by dose curve)
# [12] = target: Estrogen receptor (Homo sapiens) (UniProt P03372); experiment: qHTS assay to identify small molecule agonists of the estrogen receptor alpha (ER-alpha) signaling pathway using the BG1 cell line (AID 743079); note: nearly all actives have a fitted effect of over 20% in size; note: potency is the fitted concentration of half-maximal effect
# [13] = qHTS assay to identify small molecule antagonists of the estrogen receptor alpha (ER-alpha) signaling pathway using the BG1 cell line (AID 743080; calls by dose curve;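 note: BG1 cells stimulated with 17beta-estradiol alongside compound; series mostly up to about 70 µM; nearly all actives have a fitted effect of over 25% in size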)
# In short: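 Endogenous full-length ER-alpha in BG1-Luc-4E2 cells drives a stably integrated 4×ERE luciferase gene; compounds were tested against 17beta-estradiol over 21.5 h, with luminescence and multiplexed viability fluorescence recorded.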
# [14] = qHTS assay to identify small molecule antagonists of the estrogen receptor alpha (ER-alpha) signaling pathway using the BG1 cell line - cell viability counter screen (AID 743081);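 note: compound given together with 17beta-estradiol as the ER stimulus; series mostly up to about 70 µM; nearly all actives have a fitted effect of over 45% in size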
# Aromatase (Homo sapiens) = Aromatase (Homo sapiens) (UniProt P11511); experiment: qHTS assay to identify aromatase inhibitors (AID 743083); note: nearly all actives have a fitted effect of over 55% in size; note: potency is the fitted concentration of half-maximal effect; for activity, negative = inhibition: series mostly up to about 70 µM
# Aromatase (Homo sapiens), sequence (P11511 whole entry, looked up): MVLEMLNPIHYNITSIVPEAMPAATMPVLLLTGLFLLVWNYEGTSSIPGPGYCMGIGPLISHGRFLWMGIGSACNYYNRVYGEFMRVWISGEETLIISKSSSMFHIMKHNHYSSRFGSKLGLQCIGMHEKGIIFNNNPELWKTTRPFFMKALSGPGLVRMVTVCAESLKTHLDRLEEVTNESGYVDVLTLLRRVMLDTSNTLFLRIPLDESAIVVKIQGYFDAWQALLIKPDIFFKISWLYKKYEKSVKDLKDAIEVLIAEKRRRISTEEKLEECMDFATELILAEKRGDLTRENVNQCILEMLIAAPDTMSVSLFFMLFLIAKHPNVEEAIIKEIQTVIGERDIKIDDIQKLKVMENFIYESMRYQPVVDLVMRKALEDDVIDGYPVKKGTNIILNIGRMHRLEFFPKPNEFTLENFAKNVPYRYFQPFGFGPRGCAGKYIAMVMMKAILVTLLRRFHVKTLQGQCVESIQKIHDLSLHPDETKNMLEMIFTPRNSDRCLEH
# [15] = target: Androgen receptor (Homo sapiens) (UniProt P10275); experiment: qHTS assay to identify small molecule antagonists of the androgen receptor (AR) signaling pathway (AID 743035; active = well fitted inhibition curve with a large enough effect in the signal ratio in the repeat runs, not every such curve was filed as active; the % refers to the signal ratio)
# Androgen receptor (Homo sapiens), sequence (P10275 whole entry, looked up): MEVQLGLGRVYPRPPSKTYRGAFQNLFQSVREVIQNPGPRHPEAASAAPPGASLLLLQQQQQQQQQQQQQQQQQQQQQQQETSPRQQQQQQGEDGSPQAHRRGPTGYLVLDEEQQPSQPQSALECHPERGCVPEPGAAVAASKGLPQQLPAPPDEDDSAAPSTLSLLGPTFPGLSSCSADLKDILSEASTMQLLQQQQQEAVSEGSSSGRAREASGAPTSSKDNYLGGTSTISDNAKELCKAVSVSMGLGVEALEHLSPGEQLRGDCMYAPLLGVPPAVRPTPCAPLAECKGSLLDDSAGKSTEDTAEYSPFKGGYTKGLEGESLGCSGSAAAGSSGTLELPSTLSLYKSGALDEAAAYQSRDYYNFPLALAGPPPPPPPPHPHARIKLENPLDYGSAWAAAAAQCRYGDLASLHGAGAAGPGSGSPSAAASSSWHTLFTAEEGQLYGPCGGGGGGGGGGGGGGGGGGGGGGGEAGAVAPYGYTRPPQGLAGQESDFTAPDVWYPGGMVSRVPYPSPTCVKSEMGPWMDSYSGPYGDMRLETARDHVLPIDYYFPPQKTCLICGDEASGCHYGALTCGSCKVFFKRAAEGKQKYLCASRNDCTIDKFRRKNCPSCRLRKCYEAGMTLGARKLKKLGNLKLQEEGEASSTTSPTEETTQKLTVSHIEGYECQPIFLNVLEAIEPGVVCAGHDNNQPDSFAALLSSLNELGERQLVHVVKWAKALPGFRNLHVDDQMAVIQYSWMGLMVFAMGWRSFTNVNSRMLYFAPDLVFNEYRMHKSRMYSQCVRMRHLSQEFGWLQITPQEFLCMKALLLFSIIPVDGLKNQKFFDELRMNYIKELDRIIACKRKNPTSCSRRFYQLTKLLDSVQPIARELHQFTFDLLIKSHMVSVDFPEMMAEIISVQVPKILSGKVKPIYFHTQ
# In short: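 In this cell-based reporter screen, compounds were tested in concentration series against R1881-activated HEK293 cells expressing beta-lactamase under UAS control; after 16 h at 37C, FRET substrate was added and fluorescence read 2 h later.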
# [16] = target: Androgen receptor (Homo sapiens) (UniProt P10275); experiment: qHTS assay to identify small molecule agonists of the androgen receptor (AR) signaling pathway (AID 743036; active = well fitted activation curve with a large enough effect in the signal ratio in the repeat runs, with a control signal flat, not every such curve was filed as active; the % refers to the signal ratio)
# In short: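 Cell-based FRET reporter assay: HEK293 line with a UAS-beta-lactamase construct, compounds added in DMSO, 16 h exposure at 37C, then 2 h substrate step at room temperature and fluorescence intensity read.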
# [17] = target: Androgen receptor (Homo sapiens) (UniProt P10275); experiment: qHTS assay to identify small molecule agonists of the androgen receptor (AR) signaling pathway using the MDA cell line (AID 743040; note: nearly all actives have a fitted effect of over 20% in size)
# In short: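 Stable MMTV-luciferase reporter in MDA-kb2 cells; note the promoter carries GR as well as AR response elements. 16 h compound treatment, 37C, 0% CO2; ONE-Glo luminescence endpoint.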
# [18] = target: Androgen receptor (Homo sapiens) (UniProt P10275); experiment: qHTS assay to identify small molecule antagonists of the androgen receptor (AR) signaling pathway using the MDA cell line (AID 743042; note: nearly all actives have a fitted effect of over 55% in size)
# In short: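 Antagonist mode: compounds plus R1881 agonist added to MDA-kb2 AR-luc cells, incubated 16 h at 37C. Luciferase reporter luminescence quantified, with multiplexed CellTiter-Fluor readout for cell viability.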
structure (smiles),measurement,setting,value
CCCCCCCCCCCCCC(=O)OCC,Potency,[1],inactive
same,Potency,[2],inactive
same,Potency,[3],inactive
same,outcome,[4],inactive
same,outcome,[5],inactive
same,Potency,[6],inactive
same,Potency,[7],inactive
same,Potency,[8],inactive
same,outcome,[9],inactive
same,Potency,[10],inactive
same,Potency,[11],inactive
same,Potency,[12],inactive
same,Potency,[13],inactive
same,outcome,[14],inactive
same,Potency,Aromatase (Homo sapiens),inactive
CC1=C(O)C(=O)CO1,Potency,[2],inactive
same,Potency,[3],inactive
same,outcome,[5],inactive
same,Potency,[7],inactive
same,Potency,[8],inactive
same,outcome,[9],inactive
same,Potency,[10],inactive
same,Potency,[11],inactive
same,Potency,[12],inactive
same,Potency,[13],inactive
same,outcome,[14],inactive
same,Potency,Aromatase (Homo sapiens),inactive
CCCC(=O)CC,Potency,[1],inactive
same,Potency,[2],inactive
same,Potency,[3],inactive
same,outcome,[4],inactive
same,Potency,[6],inactive
same,Potency,[7],inactive
same,Potency,[8],inactive
same,outcome,[9],inactive
same,Potency,[10],inactive
same,Potency,[11],inactive
same,Potency,[12],28.1 µM (active)
same,Potency,[13],inactive
same,outcome,[14],inactive
same,Potency,Aromatase (Homo sapiens),inactive
CCc1ncc(C)[nH]1,Potency,[1],inactive
same,Potency,[2],inactive
same,Potency,[3],inactive
same,outcome,[15],inactive
same,outcome,[16],inactive
same,outcome,[17],inactive
same,outcome,[18],inactive
same,Potency,[6],inactive
same,Potency,[7],inactive
same,Potency,[8],inactive
same,Potency,[10],inactive
same,outcome,[14],inactive
same,Potency,Aromatase (Homo sapiens),inactive
C=CC(=O)OCC[N+](C)(C)C,Potency,[1],inactive
same,Potency,[2],inactive
same,Potency,[3],inactive
same,outcome,[4],inactive
same,outcome,[5],inactive
same,Potency,[7],inactive
same,Potency,[8],inactive
same,outcome,[9],inactive
same,Potency,[11],inactive
same,Potency,[12],inactive
same,Potency,[13],inactive
same,outcome,[14],inactive
same,Potency,Aromatase (Homo sapiens),inactive
Cc1ccc(O)c(C(=O)c2ccccc2)c1,Potency,[1],inactive
same,Potency,[2],inactive
same,Potency,[3],inactive
same,outcome,[15],inactive
same,outcome,[16],inactive
same,outcome,[17],inactive
same,outcome,[5],inactive
same,Potency,[7],inactive
same,Potency,[8],inactive
same,Potency,[10],inactive
same,outcome,[14],inactive
same,Potency,Aromatase (Homo sapiens),55 µM (active)
NS(=O)(=O)c1cc2c(cc1C(F)(F)F)NCNS2(=O)=O,Potency,[1],inactive
same,Potency,[2],inactive
same,Potency,[3],inactive
same,outcome,[5],inactive
same,Potency,[6],inactive
same,Potency,[7],inactive
same,Potency,[8],inactive
same,outcome,[9],inactive
same,Potency,[10],inactive
same,Potency,[11],inactive
same,Potency,[12],inactive
same,Potency,[13],inactive
same,outcome,[14],inactive
same,Potency,Aromatase (Homo sapiens),inactive
COC(=O)c1ccccc1Cl,Potency,[1],inactive
same,Potency,[2],inactive
same,Potency,[3],inactive
same,outcome,[4],inactive
same,outcome,[5],inactive
same,Potency,[6],inactive
same,Potency,[7],inactive
same,Potency,[8],inactive
same,Potency,[10],inactive
same,outcome,[14],inactive
same,Potency,Aromatase (Homo sapiens),inactive
O=C1CC2(CCCC2)CC(=O)N1CCNCC1COc2ccccc2O1 (stereo not drawn),Potency,[1],21.1 µM (active)
same,Potency,[2],26.6 µM (active)
same,Potency,[3],26.6 µM (active)
same,Potency,[6],inactive
same,Potency,[8],inactive
same,Potency,[10],21.3 µM (active)
same,outcome,[14],inactive
same,Potency,Aromatase (Homo sapiens),inactive
c1cc2ccc3ccc4ccc5cccc6c(c1)c2c3c4c56,"activity change, negative = cytotoxicity",[1],-1.12% [at 3.82 µM]
same,"activity, negative = cytotoxicity",[2],5.02% [at 3.82 µM]
same,"activity change, negative = cytotoxicity",[3],5.01% [at 3.83 µM]
same,"activity change, negative = cytotoxicity",[4],1.8% [at 3.15 µM]
same,"activity change, negative = cytotoxic",[6],20.6% [at 3.79 µM]
same,"activity, negative = inhibition",[7],1.62% [at 3.79 µM]
same,activation,[8],1% [at 3.63 µM]
same,"activity, negative = cytotoxicity",[10],7.3% [at 3.02 µM]
same,"activity change, negative = cytotoxicity",[14],17.4% [at 3.79 µM]
same,"activity, negative = inhibition",Aromatase (Homo sapiens),-7.29% [at 3.79 µM]
N=C(N)N1CCc2ccccc2C1,Potency,[1],inactive
same,Potency,[2],inactive
same,Potency,[3],inactive
same,outcome,[4],inactive
same,outcome,[5],inactive
same,Potency,[6],inactive
same,Potency,[7],inactive
same,Potency,[8],inactive
same,Potency,[10],inactive
same,Potency,[13],inactive
same,outcome,[14],inactive
same,Potency,Aromatase (Homo sapiens),inactive
CC(C)(C)OC=O,Potency,[1],inactive
same,Potency,[2],inactive
same,Potency,[3],inactive
same,outcome,[4],inactive
same,Potency,[6],inactive
same,Potency,[7],inactive
same,Potency,[8],inactive
same,Potency,[10],inactive
same,outcome,[14],inactive
same,Potency,Aromatase (Homo sapiens),inactive
CC(CN1CC(=O)NC(=O)C1)N1CC(=O)NC(=O)C1 (stereo not drawn),Potency,[1],4.22 µM (active)
same,Potency,[3],0.596 µM (active)
same,outcome,[4],inactive
same,outcome,[16],inactive
same,outcome,[5],inactive
same,outcome,[18],inactive
same,Potency,[6],inactive
same,Potency,[7],inactive
same,Potency,[8],inactive
same,outcome,[9],inactive
same,Potency,[10],inactive
same,Potency,[11],inactive
same,Potency,[12],inactive
same,outcome,[14],inactive
same,Potency,Aromatase (Homo sapiens),inactive
CCO[Si](CC(C)C)(OCC)OCC,Potency,[1],inactive
same,Potency,[2],24.3 µM (active)
same,Potency,[3],inactive
same,outcome,[5],inactive
same,Potency,[6],inactive
same,Potency,[7],inactive
same,Potency,[8],inactive
same,outcome,[9],inactive
same,Potency,[10],inactive
same,Potency,[11],inactive
same,Potency,[12],inactive
same,Potency,[13],inactive
same,outcome,[14],inactive
same,Potency,Aromatase (Homo sapiens),inactive
CCCCN1C(=O)c2ccccc2C1=O,Potency,[1],inactive
same,Potency,[2],inactive
same,Potency,[3],inactive
same,outcome,[5],inactive
same,Potency,[6],inactive
same,outcome,[9],inactive
same,Potency,[10],inactive
same,Potency,[11],inactive
same,Potency,[12],inactive
same,Potency,[13],inactive
same,outcome,[14],inactive
same,Potency,Aromatase (Homo sapiens),inactive
CCCCCCCCS(=O)(=O)O,Potency,[1],inactive
same,Potency,[2],inactive
same,Potency,[3],inactive
same,outcome,[5],inactive
same,Potency,[7],inactive
same,Potency,[8],inactive
same,Potency,[10],inactive
same,outcome,[14],inactive
same,Potency,Aromatase (Homo sapiens),inactive
CCCCS,Potency,[1],inactive
same,Potency,[2],inactive
same,Potency,[3],inactive
same,outcome,[5],inactive
same,Potency,[6],inactive
same,Potency,[7],inactive
same,Potency,[8],inactive
same,outcome,[9],inactive
same,Potency,[10],inactive
same,Potency,[11],inactive
same,Potency,[12],inactive
same,Potency,[13],inactive
same,outcome,[14],inactive
same,Potency,Aromatase (Homo sapiens),inactive
C[C@]12C=CC(=O)C=C1[C@@H](F)C[C@@H]1[C@@H]2[C@@H](O)C[C@@]2(C)[C@H]1CC[C@]2(O)C(=O)CO,Potency,[1],18.8 µM (active)
same,Potency,[2],18.8 µM (active)
same,Potency,[3],23.7 µM (active) and 26.6 µM (active)
same,outcome,[4],inactive
same,outcome,[5],inactive
same,Potency,[6],inactive
same,Potency,[10],inactive
same,Potency,[11],inactive
same,outcome,[14],inactive
same,Potency,Aromatase (Homo sapiens),inactive
C/C(=N\O)c1ccc(OCC(=O)N2CCCCC2)cc1,Potency,[2],inactive
same,Potency,[3],inactive
same,outcome,[4],inactive
same,outcome,[15],inactive
same,outcome,[16],inactive
same,outcome,[17],inactive
same,outcome,[5],inactive
same,outcome,[18],inactive
same,Potency,[6],inactive
same,Potency,[7],inactive
same,Potency,[8],inactive
same,outcome,[9],inactive
same,Potency,[11],inactive
same,Potency,[12],4.22 µM (active)
same,outcome,[14],inactive
same,Potency,Aromatase (Homo sapiens),inactive
CN1C(CCl)Nc2cc(Cl)c(S(N)(=O)=O)cc2S1(=O)=O (stereo not drawn),Potency,[1],26.6 µM (active)
same,Potency,[3],29.8 µM (active)
same,outcome,[4],inactive
same,outcome,[5],inactive
same,outcome,[9],inactive
same,Potency,[10],inactive
same,Potency,[11],inactive
same,Potency,[12],inactive
same,Potency,[13],inactive
same,outcome,[14],inactive
same,Potency,Aromatase (Homo sapiens),inactive
O=S(=O)(O)c1cc(I)c(O)c2ncccc12,outcome,[4],inactive
same,outcome,[5],inactive
same,Potency,[6],inactive
same,Potency,[7],inactive
same,Potency,[8],inactive
same,Potency,[10],inactive
same,outcome,[14],inactive
same,Potency,Aromatase (Homo sapiens),inactive
Cc1ccc2ccccc2n1,Potency,[1],inactive
same,Potency,[2],inactive
same,Potency,[3],inactive
same,outcome,[4],inactive
same,Potency,[6],inactive
same,Potency,[7],inactive
same,Potency,[8],inactive
same,Potency,[10],inactive
same,outcome,[14],inactive
same,Potency,Aromatase (Homo sapiens),inactive
